Experimental data taken from the supplement of paper PMC10849652.
Targets with a hit are over-represented here; the source holds about 8,800 in all. About 0.5% of all pairs of compound and target were hits. A number with no mark means an inactive call.

How the values were obtained:
Experiment in all cases: log2 fold change, soluble protein after heating vs DMSO (PISA); higher = thermal stabilisation; K562 lysate, 10 uM; active = over 0.2 and 3.5 SD of the protein, either way, in both replicates (recomputed)
[1] = compound: C[C@H](C1=CC=C(C=C1)C(=O)NC2=C3C=CNC3=NC=C2)N
How it was run: (§1)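 Following dounce homogenisation of K562 pellets in PBS pH 7.4 with 1 mM MgCl2, crude extract at 1 mg/mL protein was incubated for 30 min with 10 μM compound. Aliquots were then heated for 3 min over 48°C-58°C and pooled, NP-40 was added to 0.5% at 4°C, and soluble protein was recovered as the supernatant at 21,000xg for 90 min. Channel-sum-equalised TMTpro 16plex LC-MS/MS quantified this protein. Each value, from duplicates, is a log-two fold change in thermal stability relative to solvent controls.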

gandotinib = compound: Cc1cc(Nc2cc(CN3CCOCC3)c3nc(C)c(Cc4ccc(Cl)cc4F)n3n2)n[nH]1 [gandotinib]
How it was run: as §1

[2] = compound: Cc1cccc(CC(=O)N2CCc3c2ccc(-c2cn(C)c4ncnc(N)c24)c3F)n1
How it was run: as §1

nilotinib = compound: Cc1cn(-c2cc(NC(=O)c3ccc(C)c(Nc4nccc(-c5cccnc5)n4)c3)cc(C(F)(F)F)c2)cn1 [nilotinib]
How it was run: as §1

[3] = compound: Cc1nc(Nc2n[nH]c3c2CN(C(=O)N[C@H](CN(C)C)c2ccccc2)C3(C)C)c2sccc2n1
How it was run: as §1

[4] = compound: Cc1ncc(-c2ccnc(Nc3ccc(S(C)(=O)=O)cc3)n2)n1C(C)C
How it was run: as §1

tipifarnib = compound: Cn1cncc1[C@@](N)(c1ccc(Cl)cc1)c1ccc2c(c1)c(-c1cccc(Cl)c1)cc(=O)n2C [tipifarnib]
How it was run: as §1

lapatinib = compound: CS(=O)(=O)CCNCc1ccc(-c2ccc3ncnc(Nc4ccc(OCc5cccc(F)c5)c(Cl)c4)c3c2)o1 [lapatinib]
How it was run: as §1

duvelisib = compound: C[C@H](Nc1ncnc2nc[nH]c12)c1cc2cccc(Cl)c2c(=O)n1-c1ccccc1 [duvelisib]
How it was run: as §1

tozasertib = compound: Cc1cc(Nc2cc(N3CCN(C)CC3)nc(Sc3ccc(NC(=O)C4CC4)cc3)n2)n[nH]1 [tozasertib]
How it was run: as §1

dasatinib = compound: Cc1nc(Nc2ncc(C(=O)Nc3c(C)cccc3Cl)s2)cc(N2CCN(CCO)CC2)n1 [dasatinib]
How it was run: as §1

[5] = compound: Cn1cc(-c2ccc3c(c2)CCN3C(=O)Cc2cccc(C(F)(F)F)c2)c2c(N)ncnc21
How it was run: as §1

[6] = compound: NC(=O)c1cnc(N[C@@H]2CCCC[C@@H]2N)nc1Nc1cccc(-n2nccn2)c1
How it was run: as §1

crizotinib = compound: C[C@@H](Oc1cc(-c2cnn(C3CCNCC3)c2)cnc1N)c1c(Cl)ccc(F)c1Cl [crizotinib]
How it was run: as §1

doramapimod = compound: Cc1ccc(-n2nc(C(C)(C)C)cc2NC(=O)Nc2ccc(OCCN3CCOCC3)c3ccccc23)cc1 [doramapimod]
How it was run: as §1

quisinostat = compound: Cn1cc(CNCC2CCN(c3ncc(C(=O)NO)cn3)CC2)c2ccccc21 [quisinostat]
How it was run: as §1

[7] = compound: NC(=O)Nc1cc(-c2cccc(F)c2)sc1C(=O)N[C@H]1CCCNC1
How it was run: as §1

[8] = compound: NC1(c2ccc(-c3nc4ccn5c(=O)[nH]nc5c4cc3-c3ccccc3)cc2)CCC1
How it was run: as §1

pictilisib = compound: CS(=O)(=O)N1CCN(Cc2cc3nc(-c4cccc5[nH]ncc45)nc(N4CCOCC4)c3s2)CC1 [pictilisib]
How it was run: as §1

bafetinib = compound: Cc1ccc(NC(=O)c2ccc(CN3CC[C@H](N(C)C)C3)c(C(F)(F)F)c2)cc1Nc1nccc(-c2cncnc2)n1 [bafetinib]
How it was run: as §1

Sequence of UniProt Q6ZRI6 (Q6ZRI6 whole entry, looked up): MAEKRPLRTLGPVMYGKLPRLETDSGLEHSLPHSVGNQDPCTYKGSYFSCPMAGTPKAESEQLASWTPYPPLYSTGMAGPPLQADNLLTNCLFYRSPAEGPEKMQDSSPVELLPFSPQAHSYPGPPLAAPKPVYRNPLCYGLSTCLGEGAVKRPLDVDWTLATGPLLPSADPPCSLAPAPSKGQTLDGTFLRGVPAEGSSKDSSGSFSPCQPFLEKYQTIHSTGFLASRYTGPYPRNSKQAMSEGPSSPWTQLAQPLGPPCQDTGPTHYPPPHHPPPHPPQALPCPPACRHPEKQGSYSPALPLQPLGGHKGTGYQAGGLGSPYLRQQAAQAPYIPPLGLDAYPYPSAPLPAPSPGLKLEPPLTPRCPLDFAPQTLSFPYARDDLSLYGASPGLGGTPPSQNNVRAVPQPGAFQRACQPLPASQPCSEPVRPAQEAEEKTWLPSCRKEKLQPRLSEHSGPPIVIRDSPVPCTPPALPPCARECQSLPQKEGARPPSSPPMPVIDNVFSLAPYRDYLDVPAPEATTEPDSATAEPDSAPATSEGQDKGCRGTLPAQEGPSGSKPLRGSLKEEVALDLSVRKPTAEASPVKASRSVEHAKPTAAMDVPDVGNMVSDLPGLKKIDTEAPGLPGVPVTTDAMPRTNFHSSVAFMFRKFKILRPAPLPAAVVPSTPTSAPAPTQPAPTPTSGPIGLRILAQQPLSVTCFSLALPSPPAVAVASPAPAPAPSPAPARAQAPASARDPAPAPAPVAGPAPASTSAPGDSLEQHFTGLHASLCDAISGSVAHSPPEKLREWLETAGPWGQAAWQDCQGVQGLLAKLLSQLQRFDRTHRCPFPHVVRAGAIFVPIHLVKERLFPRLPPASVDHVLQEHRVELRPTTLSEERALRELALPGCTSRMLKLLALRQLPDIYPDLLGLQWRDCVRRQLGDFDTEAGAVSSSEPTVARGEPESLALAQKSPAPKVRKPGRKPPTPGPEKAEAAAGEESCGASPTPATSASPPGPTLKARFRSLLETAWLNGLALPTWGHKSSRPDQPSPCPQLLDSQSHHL
Sequence of UniProt Q9UNH5 (Q9UNH5 whole entry, looked up): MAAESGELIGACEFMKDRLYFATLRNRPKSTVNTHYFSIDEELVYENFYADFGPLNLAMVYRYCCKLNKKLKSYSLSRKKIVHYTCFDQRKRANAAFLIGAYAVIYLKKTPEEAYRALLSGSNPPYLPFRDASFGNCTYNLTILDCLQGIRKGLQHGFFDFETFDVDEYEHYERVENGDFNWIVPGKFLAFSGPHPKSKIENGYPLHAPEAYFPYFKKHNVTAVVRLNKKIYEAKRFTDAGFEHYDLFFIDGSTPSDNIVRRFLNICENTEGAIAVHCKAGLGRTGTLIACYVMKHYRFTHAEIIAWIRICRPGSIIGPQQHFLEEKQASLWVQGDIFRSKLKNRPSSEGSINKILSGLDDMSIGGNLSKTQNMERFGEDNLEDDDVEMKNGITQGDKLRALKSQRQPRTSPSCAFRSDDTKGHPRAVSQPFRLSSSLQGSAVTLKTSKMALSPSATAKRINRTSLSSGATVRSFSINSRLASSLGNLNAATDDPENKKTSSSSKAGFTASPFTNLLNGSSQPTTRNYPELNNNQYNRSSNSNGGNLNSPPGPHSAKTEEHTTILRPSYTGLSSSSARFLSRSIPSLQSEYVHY
Sequence of UniProt O94986 (O94986 whole entry, looked up): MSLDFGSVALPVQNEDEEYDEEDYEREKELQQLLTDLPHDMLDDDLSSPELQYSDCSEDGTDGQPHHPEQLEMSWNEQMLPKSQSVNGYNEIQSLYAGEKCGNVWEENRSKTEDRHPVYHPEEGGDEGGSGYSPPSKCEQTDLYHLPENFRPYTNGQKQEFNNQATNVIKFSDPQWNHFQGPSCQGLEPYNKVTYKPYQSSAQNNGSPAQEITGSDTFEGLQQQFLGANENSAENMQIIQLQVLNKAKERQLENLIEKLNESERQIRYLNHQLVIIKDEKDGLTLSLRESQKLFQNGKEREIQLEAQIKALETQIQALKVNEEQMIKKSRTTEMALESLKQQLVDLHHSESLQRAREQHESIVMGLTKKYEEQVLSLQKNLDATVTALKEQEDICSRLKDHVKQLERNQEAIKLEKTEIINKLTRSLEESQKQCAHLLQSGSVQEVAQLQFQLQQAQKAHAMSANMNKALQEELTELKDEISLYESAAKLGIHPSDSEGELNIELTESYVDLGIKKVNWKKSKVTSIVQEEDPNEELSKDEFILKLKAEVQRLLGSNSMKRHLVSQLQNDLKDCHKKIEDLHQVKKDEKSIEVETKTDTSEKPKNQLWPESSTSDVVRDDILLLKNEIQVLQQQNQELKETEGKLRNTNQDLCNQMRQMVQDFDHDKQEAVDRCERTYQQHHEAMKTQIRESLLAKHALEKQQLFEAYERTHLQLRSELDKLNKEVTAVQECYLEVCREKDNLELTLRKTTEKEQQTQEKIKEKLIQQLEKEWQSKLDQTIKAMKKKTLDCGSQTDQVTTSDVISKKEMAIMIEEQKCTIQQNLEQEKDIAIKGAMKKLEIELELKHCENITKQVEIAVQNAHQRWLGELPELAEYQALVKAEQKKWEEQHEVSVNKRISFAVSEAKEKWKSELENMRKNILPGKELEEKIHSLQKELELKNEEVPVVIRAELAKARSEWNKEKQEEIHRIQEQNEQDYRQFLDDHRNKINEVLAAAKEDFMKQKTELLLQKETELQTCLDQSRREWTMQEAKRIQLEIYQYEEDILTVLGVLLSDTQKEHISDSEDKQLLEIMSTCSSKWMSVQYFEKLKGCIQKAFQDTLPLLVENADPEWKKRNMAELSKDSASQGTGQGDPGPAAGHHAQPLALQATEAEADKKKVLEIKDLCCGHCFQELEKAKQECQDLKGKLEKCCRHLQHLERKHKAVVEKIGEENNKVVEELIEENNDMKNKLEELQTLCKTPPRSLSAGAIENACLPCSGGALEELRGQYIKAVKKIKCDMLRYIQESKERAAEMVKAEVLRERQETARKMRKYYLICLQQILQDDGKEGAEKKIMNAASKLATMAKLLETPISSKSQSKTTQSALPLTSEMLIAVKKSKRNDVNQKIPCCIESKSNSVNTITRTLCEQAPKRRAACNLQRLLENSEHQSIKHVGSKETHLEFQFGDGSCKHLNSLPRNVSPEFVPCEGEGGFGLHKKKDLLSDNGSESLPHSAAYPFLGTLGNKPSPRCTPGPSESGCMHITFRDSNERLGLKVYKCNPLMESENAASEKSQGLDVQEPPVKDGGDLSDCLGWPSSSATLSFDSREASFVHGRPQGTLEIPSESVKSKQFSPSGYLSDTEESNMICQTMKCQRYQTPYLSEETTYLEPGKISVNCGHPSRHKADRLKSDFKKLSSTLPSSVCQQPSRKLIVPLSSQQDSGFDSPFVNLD
Sequence of UniProt Q9BRD0 (Q9BRD0 whole entry, looked up): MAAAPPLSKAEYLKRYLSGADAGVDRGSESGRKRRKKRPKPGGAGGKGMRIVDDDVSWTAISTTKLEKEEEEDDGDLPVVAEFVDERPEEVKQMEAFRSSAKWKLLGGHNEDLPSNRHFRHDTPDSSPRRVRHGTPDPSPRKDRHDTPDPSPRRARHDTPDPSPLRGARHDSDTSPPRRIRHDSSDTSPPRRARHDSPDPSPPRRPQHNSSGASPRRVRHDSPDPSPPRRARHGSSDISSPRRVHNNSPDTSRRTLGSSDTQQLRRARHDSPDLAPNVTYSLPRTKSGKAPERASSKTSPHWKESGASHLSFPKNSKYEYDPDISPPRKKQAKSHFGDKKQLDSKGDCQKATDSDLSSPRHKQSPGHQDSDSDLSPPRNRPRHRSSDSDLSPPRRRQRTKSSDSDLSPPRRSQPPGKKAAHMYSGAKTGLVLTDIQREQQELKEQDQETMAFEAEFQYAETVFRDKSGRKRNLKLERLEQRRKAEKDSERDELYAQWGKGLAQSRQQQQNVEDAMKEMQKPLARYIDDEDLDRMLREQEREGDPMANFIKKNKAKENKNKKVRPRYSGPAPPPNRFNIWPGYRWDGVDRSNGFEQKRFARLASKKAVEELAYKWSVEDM
Sequence of UniProt Q1RMZ1 (Q1RMZ1 whole entry, looked up): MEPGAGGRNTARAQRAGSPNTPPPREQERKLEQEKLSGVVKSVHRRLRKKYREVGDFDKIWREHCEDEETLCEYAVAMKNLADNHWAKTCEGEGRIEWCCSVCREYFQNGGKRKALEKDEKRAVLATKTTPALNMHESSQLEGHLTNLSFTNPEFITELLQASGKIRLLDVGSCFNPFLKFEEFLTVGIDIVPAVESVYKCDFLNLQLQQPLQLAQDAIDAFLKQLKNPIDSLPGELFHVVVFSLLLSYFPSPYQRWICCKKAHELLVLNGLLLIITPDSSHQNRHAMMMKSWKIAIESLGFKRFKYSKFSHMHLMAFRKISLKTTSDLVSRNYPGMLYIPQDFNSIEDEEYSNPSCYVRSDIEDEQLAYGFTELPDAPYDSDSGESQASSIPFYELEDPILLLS
Sequence of UniProt Q86Y37 (Q86Y37 whole entry, looked up): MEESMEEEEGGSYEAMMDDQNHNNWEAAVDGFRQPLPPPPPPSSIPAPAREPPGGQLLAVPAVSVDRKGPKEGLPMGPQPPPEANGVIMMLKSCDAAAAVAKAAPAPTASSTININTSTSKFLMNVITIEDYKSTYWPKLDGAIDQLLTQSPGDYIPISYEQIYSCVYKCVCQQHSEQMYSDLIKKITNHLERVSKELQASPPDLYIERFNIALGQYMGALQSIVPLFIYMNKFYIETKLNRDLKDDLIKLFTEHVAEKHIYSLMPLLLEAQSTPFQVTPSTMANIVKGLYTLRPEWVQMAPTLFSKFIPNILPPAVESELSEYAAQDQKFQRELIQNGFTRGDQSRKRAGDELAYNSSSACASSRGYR

Target	log2 fold change [1]	log2 fold change (gandotinib)	log2 fold change [2]	log2 fold change (nilotinib)	log2 fold change [3]	log2 fold change [4]	log2 fold change (tipifarnib)	log2 fold change (lapatinib)	log2 fold change (duvelisib)	log2 fold change (tozasertib)	log2 fold change (dasatinib)	log2 fold change [5]	log2 fold change [6]	log2 fold change (crizotinib)	log2 fold change (doramapimod)	log2 fold change (quisinostat)	log2 fold change [7]	log2 fold change [8]	log2 fold change (pictilisib)	log2 fold change (bafetinib)
BMT2 (UniProt Q1RMZ1)	0.116	-0.124	-0.056	0.172	-0.923 (active)	0.134	0	–	–	–	–	–	–	–	–	–	–	–	–	–
CHD4, A0A2R8Y521	–	–	–	-0.125	-0.088	-0.156	0.391	0.025	0.006	0.081	-0.09	-0.247	-0.174	–	–	–	–	–	–	–
BAHCC1 (UniProt Q9P281)	-0.956 (active)	0.006	0.234	-0.191	0.019	-0.141	0.031	-0.117	0.002	0.052	-0.144	-0.039	0.021	-0.191	0.137	-0.328	-0.053	0.07	–	–
CACUL1 (UniProt Q86Y37)	0.061	-0.151	0.08	–	–	–	–	-0.26	0.044	0.094	-0.094	0.157	-0.1	0.037	0.029	0.025	0.102	-0.028	–	–
BUD13 (UniProt Q9BRD0)	-0.053	0.045	0.114	-0.036	0.111	0	0.028	–	0.08	0.008	-0.094	0.019	–	-0.044	0.014	-0.044	-0.014	-0.019	0.104	-0.134
CDC14A isoform 2 (UniProt Q9UNH5)	–	–	–	-0.076	0.07	-0.001	-0.019	0.062	–	–	–	–	0.101	0.031	0.108	-0.174	0.083	–	–	–
C15orf39 (UniProt Q6ZRI6)	0.025	-0.076	-0.055	0.074	-0.006	0.019	-0.015	–	-0.049	0.097	-0.059	0.034	–	0.043	0	-0.017	0.053	0.184	-0.04	0.19
CEP152 (UniProt O94986)	-0.089	0.006	0.058	-0.058	0.108	-0.014	0.02	–	-0.017	-0.114	0.012	-0.017	–	-0.22	-0.057	-0.413 (active)	0.058	0.112	-0.013	-0.071
